For 4 molecules, outcome and AC50 results are on record in PubChem BioAssay (EPA / NIEHS).

Molecules are shown by their SMILES. “And” between values parts separate entries of the source, which are not always exact repeats. Identical values can stand only once. Records with an inconclusive call do not appear. Some structures have more than one record in an assay (separate samples or runs), and their calls can disagree. The source made the active and inactive calls. Rule for the calls, unless noted: active = hit-call score of the fitted dose curve at least 0.9, where 1 is the maximum; inconclusive = response in the unintended direction; inactive = score below 0.9.

Read-out in assay [1]: Transforming Growth Factor (TGFB1), TGFB1 (gene 7040)
Description: LTEA_HepaRG_TGFB1: Life Technologies and Expression Analysis (LTEA) Assay for Transforming Growth Factor (TGFB1) Transporter using HepaRG (AID 2283533; active = hit-call score of the fitted dose curve at least 0.9, where 1 is the maximum; inactive = score below 0.9). The conditions noted are these: mRNA level, 48 h; actives raise or lower the signal. The essentials: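 Differentiated human HepaRG cells in serum-free induction medium were exposed in duplicate for 48 h to eight concentrations (top 100 uM, half-log steps, 0.5% DMSO). TGFB1 mRNA was quantified by qRT-PCR, normalized to ACTB, GAPDH, POLR2A, and fitted bidirectionally against DMSO.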

Read-out in the next assay: TIMP1, TIMP1 (gene 7076)
Description: LTEA_HepaRG_TIMP1: Life Technologies and Expression Analysis (LTEA) Assay for TIMP1 using HepaRG (AID 2283534; active = hit-call score of the fitted dose curve at least 0.9, where 1 is the maximum; inactive = score below 0.9). The conditions noted are these: mRNA level, 48 h; actives raise or lower the signal. The essentials: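 Differentiated human HepaRG cells in serum-free induction medium were exposed 48 h to chemicals (8 half-log concentrations, top 100 uM, 0.5% DMSO). TIMP1 mRNA was quantified by TaqMan qRT-PCR, normalized to ACTB/GAPDH/POLR2A; bidirectional fit versus DMSO.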

Read-out in assay [2]: Tumor necrosis factor receptor 1 (TNFRSF1A), TNFRSF1A (gene 7132)
Description: LTEA_HepaRG_TNFRSF1A: Life Technologies and Expression Analysis (LTEA) Assay for Tumor necrosis factor receptor 1 (TNFRSF1A) using HepaRG (AID 2283535; active = hit-call score of the fitted dose curve at least 0.9, where 1 is the maximum; inactive = score below 0.9). The conditions noted are these: mRNA level, 48 h; actives raise or lower the signal. The essentials:
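Differentiated human HepaRG cells were exposed in duplicate for 48 h in serum-free induction medium to eight concentrations (top 100 uM, half-log steps, 0.5% DMSO). TNFRSF1A mRNA was quantified by qRT-PCR, normalized to ACTB, GAPDH and POLR2A, then fitted bidirectionally against DMSO.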

Read-out in assay [3]: Thyroid Hormone Responsive (THRSP), THRSP (gene 7069)
Description: LTEA_HepaRG_THRSP: Life Technologies and Expression Analysis (LTEA) Assay for Thyroid Hormone Responsive (THRSP) using HepaRG (AID 2283536; active = hit-call score of the fitted dose curve at least 0.9, where 1 is the maximum; inactive = score below 0.9). To be noted: mRNA level, 48 h; actives raise or lower the signal. The method, boiled down:
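Differentiated HepaRG cells treated 48 h in serum-free induction medium with 8 half-log concentrations up to 100 uM (0.5% DMSO), duplicates. THRSP mRNA by TaqMan qRT-PCR normalised to ACTB, GAPDH, POLR2A; bidirectional fit versus DMSO.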

Read-out in assay [4]: Cellular tumor antigen p53 (Homo sapiens) (UniProt P04637)
Description: LTEA_HepaRG_TP53: Life Technologies and Expression Analysis (LTEA) Assay for Tumor Protein P53 (TP53) using HepaRG (AID 2283537; active = hit-call score of the fitted dose curve at least 0.9, where 1 is the maximum; inactive = score below 0.9). To be noted: mRNA level, 48 h; actives raise or lower the signal. The method, boiled down: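 TP53 transcript measured by qRT-PCR, normalized to three housekeeping genes, after 48 h treatment of human HepaRG cultures with chemicals from 100 uM downward in half-log steps (0.5% DMSO vehicle, serum-free induction medium). Up- or down-regulation fitted against DMSO.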

Read-out in assay [5]: UDP glucuronosyltransferase (UGT1A1), UGT1A1 (gene 54658)
Description: LTEA_HepaRG_UGT1A1: Life Technologies and Expression Analysis (LTEA) Assay for UDP glucuronosyltransferase (UGT1A1) using HepaRG (AID 2283538; active = hit-call score of the fitted dose curve at least 0.9, where 1 is the maximum; inactive = score below 0.9). To be noted: mRNA level, 48 h; actives raise or lower the signal. The essentials: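 Readout is UGT1A1 transcript level by qRT-PCR, normalized to three housekeeping genes, after 48 h chemical treatment of HepaRG cells. Concentrations ran from 100 uM down in half-log steps with 0.5% DMSO, and gain or loss relative to DMSO was fitted.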

Read-out in assay [6]: X-box binding protein 1 (XBP1), XBP1 (gene 7494)
Description: LTEA_HepaRG_XBP1: Life Technologies and Expression Analysis (LTEA) Assay for X-box binding protein 1 (XBP1) using HepaRG (AID 2283540; active = hit-call score of the fitted dose curve at least 0.9, where 1 is the maximum; inactive = score below 0.9). The conditions noted are these: mRNA level, 48 h; actives raise or lower the signal. The method, boiled down:
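Differentiated human HepaRG cells in serum-free induction medium were exposed in duplicate for 48 h to eight half-log concentrations up to 100 uM in 0.5% DMSO. XBP1 mRNA was quantified by qRT-PCR, normalised to ACTB, GAPDH and POLR2A, with bidirectional fitting against DMSO.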

Assay [7] in a line: LTEA_HepaRG_LDH_cytotoxicity: Cytotoxicity Assessment in the Life Technologies and Expression Analysis (LTEA) Assay (AID 2283563). The method, boiled down: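 Differentiated human HepaRG cells, plated 48 h beforehand, were switched to serum-free induction medium and exposed for 48 h to eight half-log concentrations (top 100 uM) in 0.5% DMSO. LDH was measured in spent medium; activity was fitted relative to DMSO vehicle.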

Assay [8] in a line: TOX21_p53_BLA_p2_viability: Viability Assessment in the Tox21 HCT-116 p53 Agonism Beta-lactamase Assay, Phase 2 (AID 2283591).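 Note: compound exposure lasted 16 h at 37 °C; actives lower the ATP signal meaning cytotoxicity.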 The essentials:
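HCT116 p53-bla cells, 4000/well, dosed after 5 h plating (217-fold dilution of DMSO stocks) and incubated 16 h at 37C. Viability taken as cellular ATP by CellTiter-Glo luminescence after 30 min RT; signal loss marks cytotoxicity.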

For assay [9], the target named is Cellular tumor antigen p53 (Homo sapiens) (UniProt P04637). Description: TOX21_p53_BLA_p2_ratio: Tox21 HCT-116 p53 Agonism Beta-lactamase Assay, Ratio, Phase 2 (AID 2283592). The essentials:
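HCT116 cells carrying a p53-responsive beta-lactamase reporter were plated, incubated 5 h at 37C, then dosed with compounds in DMSO (217-fold dilution) for 16 h. CCF4-AM substrate was added for 2 h at room temperature; the 460/530 nm emission ratio gave gain-of-signal activity relative to DMSO.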

A short description of assay [10]: TOX21_p53_BLA_p3_viability: Viability Assessment in the Tox21 HCT-116 p53 Agonism Beta-lactamase Assay, Phase 3 (AID 2283593).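 Note: cells exposed to compound for 16 h before reading.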 The essentials: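 HCT116 cells, 4000/well, dosed 5 h after plating by pin transfer (217-fold dilution from DMSO stock) and incubated 16 h at 37C, 5% CO2. Viability read as ATP luminescence with CellTiter-Glo after 30 min at room temperature.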

Assay [11] has as its target Cellular tumor antigen p53 (Homo sapiens) (UniProt P04637). Description: TOX21_p53_BLA_p3_ratio: Tox21 HCT-116 p53 Agonism Beta-lactamase Assay, Ratio, Phase 3 (AID 2283596). The method, boiled down: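 HCT116 p53-bla cells (4000/well) given compound in DMSO (217-fold dilution) after 5 h, incubated 16 h at 37C. CCF4-AM substrate 2 h at room temperature; 460/530 nm emission ratio, gain fitted against DMSO.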

Assay [12] is described as follows: TOX21_p53_BLA_p4_viability: Viability Assessment in the Tox21 HCT-116 p53 Agonism Beta-lactamase Assay, Phase 4 (AID 2283597).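 Note: hits lower the luminescence signal meaning cytotoxicity.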 The essentials:
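HCT116 p53-bla cells (4000/well) rested 5 h at 37C, then received compounds in DMSO (217-fold dilution) for 16 h at 37C, 5% CO2. CellTiter-Glo was added after the CCF4-AM read, and luminescence was read after 30 min at room temperature.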

Assay [13] concerns the target Cellular tumor antigen p53 (Homo sapiens) (UniProt P04637). Description: TOX21_p53_BLA_p5_ratio: Tox21 HCT-116 p53 Agonism Beta-lactamase Assay, Ratio, Phase 5 (AID 2283599). The essentials:
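HCT-116 p53-bla cells (4000/well) plated 5 h, dosed with compound (217-fold DMSO dilution) for 16 h at 37 C; CCF4-AM substrate 2 h at room temperature. Activity is the 460/530 nm emission ratio (405 nm excitation), fitted in gain-of-signal direction versus DMSO.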

A short description of assay [14]: TOX21_p53_BLA_p5_viability: Viability Assessment in the Tox21 HCT-116 p53 Agonism Beta-lactamase Assay, Phase 5 (AID 2283600). The method, boiled down:
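Cells were plated at 4000/well, rested 5 h at 37C, then given compounds in DMSO (217-fold dilution) for 16 h at 37C, 5% CO2. Following the CCF4-AM beta-lactamase read, CellTiter-Glo was added and luminescence was read after 30 min at room temperature.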

The target of assay [15] is Cellular tumor antigen p53 (Homo sapiens) (UniProt P04637). Description: TOX21_p53_BLA_p4_ratio: Tox21 HCT-116 p53 Agonism Beta-lactamase Assay, Ratio, Phase 4 (AID 2283601). The essentials: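 HCT-116 p53 beta-lactamase reporter cells (4000/well) preincubated 5 h, then compound (217-fold dilution of DMSO stock) for 16 h at 37C. CCF4-AM substrate added 2 h at room temperature; 460/530 nm emission ratio fitted upward versus DMSO.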

A short description of assay [16]: Tanguay_ZF_120hpf_MORT_legacy: (Legacy) Oregon State University Tanguay Lab 120 Hour Post-fertilization zebrafish Assay for Mortality (AID 2283633). The essentials:
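Dechorionated Tropical 5D wild-type zebrafish embryos, one per well from 6 hpf, were statically exposed at 28C in the dark until 120 hpf (0.64% DMSO final). Mortality was scored as present/absent by brightfield microscopy, fitted positively versus DMSO.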

Assay [17] can be described thus: Tanguay_ZF_120hpf_YSE_legacy: (Legacy) Oregon State University Tanguay Lab 120 Hour Post-fertilization zebrafish Assay for Yolk Sac Edema (AID 2283634).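 For AC50: actives raise the incidence of yolk sac edema above the DMSO baseline.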 The essentials: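 Tropical 5D wild-type embryos, dechorionated with pronase at 4 hpf, were exposed singly from 6 hpf to 120 hpf under static, sealed, dark conditions at 28C with 0.64% DMSO final. Yolk sac edema was scored present/absent by brightfield microscopy.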

Assay [18] in a line: ATG_XTT_Cytotoxicity: Cytotoxicity Assessment in the Attagene TRANS-FACTORIAL HepG2 Assay (AID 2283584). The method, boiled down:
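HepG2 human liver cells, transiently transfected with multiple GAL4-UAS reporter units, were dosed and read at 24 h by XTT as cell number. Loss of signal was fitted relative to DMSO negative control baseline.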

Sequence of Cellular tumor antigen p53 (Homo sapiens) (P04637 whole entry, looked up): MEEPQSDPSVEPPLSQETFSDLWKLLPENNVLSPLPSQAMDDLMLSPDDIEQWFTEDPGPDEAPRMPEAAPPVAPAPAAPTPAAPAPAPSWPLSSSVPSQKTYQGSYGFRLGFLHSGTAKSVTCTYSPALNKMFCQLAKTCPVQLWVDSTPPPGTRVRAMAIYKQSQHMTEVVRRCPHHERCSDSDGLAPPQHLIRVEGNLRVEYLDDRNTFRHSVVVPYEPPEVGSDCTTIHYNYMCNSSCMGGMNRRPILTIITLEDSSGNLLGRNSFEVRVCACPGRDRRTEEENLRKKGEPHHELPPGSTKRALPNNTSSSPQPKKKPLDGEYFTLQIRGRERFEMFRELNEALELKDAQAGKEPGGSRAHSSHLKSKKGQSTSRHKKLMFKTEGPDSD

As to `COc1nn(CSP(=S)(OC)OC)c(=O)s1`, the outcome in assay [1] was “inactive”; with TIMP1, TIMP1 (gene 7076) it was “inactive”; in assay [2], “inactive”; in assay [3], “inactive”; in assay [4], “inactive”; in assay [6] it was “inactive”. Further, the outcome in [7], in assay [8], in [9], in assay [10], in assay [11] and in [12] was inactive. Further, the outcome in assay [13], in assay [14], in assay [15], in [16] and in assay [17] was inactive. The AC50 in assay [5] is 15.1 µM (active).
As for `CC(C)(C)C(O)C(Oc1ccc(Cl)cc1)n1cncn1` (configuration not stated), the outcome was “inactive” in [1]; “inactive” with TIMP1, TIMP1 (gene 7076); “inactive” in assay [2]; “inactive” in assay [4]; “inactive” in [6]; “inactive” in assay [7]. Also, the molecule was called inactive in assay [18], in assay [8], in assay [9], in [10], in assay [11] and in assay [12]. Further, the outcome in assay [13], in assay [14], in assay [15] and in [16] was inactive. The AC50 is 35.3 µM (active) and 36 µM (active) and 27.9 µM (active) in [3]; 0.354 µM (active) in [4]; 3.12 µM (active) and 2.49 µM (active) and 3.05 µM (active) in [5]; 40.2 µM (active) and 31 µM (active) and 43.9 µM (active) in assay [17].
Consider `COC(=O)c1ccccc1S(=O)(=O)NC(=O)Nc1nc(C)nc(OC)n1`, for which the molecule was called inactive in assay [18], in assay [8], in [9], in assay [10] and in [15].
Regarding `COP(=O)(OC)OC=C(Cl)Cl`, the outcome in [1] was “inactive”; in the assay with TIMP1, TIMP1 (gene 7076), “inactive”; in assay [2], “inactive”; in assay [3], “inactive”; in assay [5] it was “inactive”; in [6], “inactive”. In addition, the outcome in assay [7], in assay [16] and in assay [17] was inactive.
